Among the data in PubChem BioAssay AID588549 (Broad Institute, 2011) are inhibition values, retold here.

The whole screen tested about 360,000 compounds, of which about 780 (0.22%) were called active. This is one part of a sample in which actives are shown more often than they occur. Rule as the data show it: active = inhibition above about 8.5% (passing the limit was not always enough); inconclusive = no clear call, values can overlap the other calls.

In this test the test system is Mycobacterium tuberculosis FadD28 fatty-acid-AMP ligase. The experiment in a line: inhibitors of FadD28 bisubstrate probe binding, primary screen, biochemical, fluorescence polarization, single point (AID 588549). The settings on record: at 12.5 µM, active compounds read high. In general terms: Polarisation of emitted light reports the rotation of a fluorescent probe.
In general, inhibition refers to the drop in the measured response relative to a control, in per cent. As to `CN(C(=O)CN1C(=O)CCSc2ccc(S(=O)(=O)N3CCCC3)cc21)c1ccccc1`, the inhibition is -0.827% (inactive).

Regarding `COCCNC(=O)c1ccc2nc(Cc3ccc(OC)c(OC)c3)oc2c1`, the inhibition is -2.89% (inactive). As for `Cc1ccc(NC(=O)CSCC(=O)NC2CCCCC2)cc1`, the figure is 1.13% (inactive); as for `O=C(O)c1ccccc1N=N/C(=N/Nc1cc(S(=O)(=O)O)ccc1O)c1ccccc1`, 8.82% (active).

`Cc1ccccc1-c1csc(C(O)c2cccc(Cl)c2)n1` (stereo unspecified): the inhibition was -5.7% (inactive). The same measure for `CCc1nc2ccc(C(=O)NC3CCN(Cc4ccccc4)CC3)cn2c1N(CC)CCOC`: -4.48% (inactive); for `O=C1c2ccccc2C(=O)N1c1ccccc1S(=O)C(F)(F)F` (stereo unspecified): -3.78% (inactive); for `C=CCN(CC=C)CCOc1ccccc1[N+](=O)[O-]`: 0.271% (inactive). For the compound `Cc1ccc(C)c2c1cc(C)c1nnc(SCC(=O)Nc3cccc(C(=O)O)c3)n12`, the inhibition was -2.19% (inactive). Take `CN1C(=O)CC(c2ccccc2)C1=O` (stereo unspecified): the inhibition is -1.61% (inactive). As to `Cc1ccc(O)c(-c2cc(C(=O)Nc3c(C)n(C)n(-c4ccccc4)c3=O)[nH]n2)c1`, the inhibition is -2.28% (inactive). As to `Cc1nn(Cc2ccccc2)c(C)c1C(=O)N1CCN(CC(=O)Nc2ccccc2Cl)CC1`, the inhibition was -3.56% (inactive). In the case of `Cc1ccc(NC(=O)C(c2ccccc2)N2CCN(C(=O)c3ccco3)CC2)cc1` (stereo unspecified), the inhibition was -0.809% (inactive).

On to `CC1CC(C)CN(C(=O)COC(=O)c2ccc3ncsc3c2)C1` (stereo unspecified), for which the inhibition is -1.75% (inactive). Consider `N#CCN(C(=O)COC(=O)C1CC2CCCC(C1)C2=O)c1ccccc1` (stereo unspecified), for which the inhibition was 0.44% (inactive). Consider `CC1CCCC(C)N1C(=O)COC(=O)COc1ccccc1C#N` (stereo unspecified), for which the inhibition is -1.75% (inactive). Take `CSc1ccc(CN2CCC2(C)C(=O)Nc2ccc(C)c(O)c2)cc1` (stereo unspecified): the inhibition is -2.96% (inactive). With `CCC(C)(C)c1ccc(Oc2ccc(NC(=O)COC(=O)C3=COCCO3)cc2)cc1`, the inhibition is -2.88% (inactive). For `O=[N+]([O-])c1cc(Cl)cc(/C=N/NC(=S)Nc2cc(S(=O)(=O)N3CCOCC3)ccc2Cl)c1O`, the inhibition was 22.5% (active). For `COc1cc(O)c2c(=O)c3c(O)c(O)ccc3oc2c1OC`, the inhibition is -0.783% (inactive). Turning to `C[C@H]([C@@H](O)[C@@H](O)[C@@H](C)C(C)(C)C)[C@H]1CC[C@H]2C3CC[C@H]4C[C@H](OS(=O)(=O)O)[C@@H](OS(=O)(=O)O)C[C@]4(C)[C@H]3CC[C@]12C` (stereo partly specified), the inhibition is -4.53% (inactive). Turning to `CC(C)Cc1nn2c(=O)cc(O)nc2s1`, the inhibition is 0.338% (inactive). For `COc1cc(OC)cc(C(=O)NC2CCN(C(=O)N3c4ccccc4Sc4ccccc43)CC2)c1`, the inhibition was -5.05% (inactive). As for `Cc1nn(C(C)CC(=O)O)c(C)c1C` (stereo unspecified), the figure is -1.05% (inactive); as for `COc1cccc2c(O)cc(=O)n(C)c12`, -3.24% (inactive). Turning to `CC(C)(O)C#Cc1ccc(CNC[C@H]2O[C@@H](n3cnc4c(=O)[nH]c(N)nc43)[C@H](O)[C@@H]2O)s1`, the inhibition is -0.925% (inactive). As to `COc1ccc(C(=O)NCC2CCCCC2)cc1S(=O)(=O)N1CCCC1`, the inhibition was -0.215% (inactive). For the compound `C=CC(=O)OCCOCCOCCOCCOC(=O)C=C`, the inhibition was -2.6% (inactive). For the compound `COCCNC(=O)CN(Cc1ccco1)C(=O)CCC(=O)Nc1nccs1`, the inhibition is -3.92% (inactive). `COc1cc(C(=S)NCc2ccccc2)cc(Br)c1O`: the inhibition is 11% (active).

As for `CCCn1c(=S)[nH]c2ccc(C(F)(F)F)cc21`, the inhibition was -2.34% (inactive).

Turning to `CS(=O)(=O)N(Cc1ccccc1)c1ccc(C(=O)NN=C2CCCCCC2)cc1`, the inhibition was -7.2% (inactive).

`COc1cccc(C(=O)N/N=C(\C)c2cccc(NC(=O)c3ccc(F)cc3)c2)c1OC`: the inhibition is -4.93% (inactive). For the compound `CCCNC(=O)c1cc(C2CCCCN2C(=O)OC)on1` (stereo unspecified), the inhibition was -0.481% (inactive). As to `CCOc1ccc(CN(C)C(=O)c2ccc(=O)[nH]c2)cc1`, the inhibition is -0.407% (inactive). The same measure for `Cc1cc(-c2ccc(C)c(S(=O)(=O)Nc3ccc(S(N)(=O)=O)cc3)c2)on1`: 14.4% (active). Regarding `CCc1ccc(-c2cc(C)no2)cc1S(=O)(=O)NCCc1ccc(S(N)(=O)=O)cc1`, the inhibition is -1.2% (inactive). For `Cc1noc(C)c1-c1ccc(C(=O)NCc2ccncc2)c2occc12`, the inhibition is -2.15% (inactive). Regarding `CCN(CC)S(=O)(=O)c1ccc(N2CC(C(=O)NCc3cccnc3)CC2=O)cc1` (stereo unspecified), the inhibition was -2.96% (inactive). As to `COc1cccc2c(C)c(C(=O)O)[nH]c12`, the inhibition is 15.1% (active). Turning to `CCCCN=C1N/C(=C\c2ccco2)C(=O)N1c1ccccc1`, the inhibition is -0.549% (inactive).

In the case of `COc1ccccc1CNC(=O)CSc1nc(=O)n(Cc2ccncc2)c2c1CCC2`, the inhibition is -0.173% (inactive). As to `CC(C(=O)Nc1ccc(F)c(F)c1F)N1CCCCCC1` (stereo unspecified), the inhibition is -6.4% (inactive). With `COc1cccc2c1C(=O)c1c(O)c3c(c(O)c1C2=O)CC(O)(C(C)=NNC(=O)c1ccc(Cl)c(Cl)c1)CC3OC1CC(N)C(O)C(C)O1` (stereo unspecified), the inhibition is 59.5% (active). For the compound `Cc1ccc(N2CCN(S(=O)(=O)N(C)C)CC2)cc1Cl`, the inhibition is 0.0335% (inactive). As for `CCCN(C(=O)c1nc2nccc(C)n2n1)c1c(N)n(Cc2ccccc2)c(=O)[nH]c1=O`, the figure is 0.906% (inactive). With `Cc1nnc(CN(C)Cc2cn[nH]c2-c2ccc(-c3ccccc3)cc2)o1`, the inhibition is -1.34% (inactive). Take `COc1c(C)cc(C(=O)C2CCCN(S(=O)(=O)c3c(C)noc3C)C2)cc1C` (stereo unspecified): the inhibition is -0.846% (inactive). The same measure for `CCN(CC(=O)NCc1ccc(F)cc1)S(=O)(=O)c1ccc(Cl)s1`: -3.08% (inactive); for `Cc1cccc(CN2CCN(C3CN(Cc4ccccc4)S(=O)(=O)C3)CC2)c1` (stereo unspecified): -1.16% (inactive); for `COC(=O)CCCCC1=CCC2C(=O)C=C(O)C2C1` (stereo unspecified): -1.93% (inactive). The same measure for `CN(CC#CCC(c1ccccc1)c1ccccc1)C(C)(C)C`: -4.42% (inactive); for `Cc1ccc(CNC(=O)CCNS(=O)(=O)c2cccc3nonc23)cc1`: 0.736% (inactive). On to `CCC(=O)Nc1cccc(NC(=O)CSc2nnc(-c3ccc(NS(C)(=O)=O)cc3)n2C)c1`, for which the inhibition is 1.19% (inactive). As to `O=c1c(F)cn(C2CCCO2)c(=O)n1Cc1ccccc1Cl` (stereo unspecified), the inhibition was -2.45% (inactive). Take `COc1cccc(C(=O)Oc2cc(C)[nH]c(=O)c2[N+](=O)[O-])c1`: the inhibition was -0.419% (inactive).
